Here are results for seven compounds from PubChem BioAssay (NCI).

About 83,000 compounds went through this panel and 20% of them were active in at least one assay; those are over-represented in the sample as a whole.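 The endpoint reported here, percent growth, reads 100 for growth as untreated, 0 for no net growth and -100 for all cells dead.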 Unmarked numbers belong to inactive results. Calls of active or inactive are those of the source. The calls were made as follows: active = growth percent below 10; inactive = the rest.

Some test systems named below: NCI-H23 lung; NCI-H226 lung; NCI-H322M lung; HOP-62 NSCLC; NCI-H460 lung; HOP-92 NSCLC; NCI-H522 lung; A549/ATCC NSCLC; 786-0 renal; COLO 205 colon; DU-145 prostate; K-562 leukemia; MALME-3M melanoma; MDA-MB-231 breast; RXF 393 renal; SF-268 CNS; SF-295 CNS; SF-539 CNS; UACC-257 melanoma; M14 melanoma.
Common to all, as to assay: NCI-60 one-dose screen, 48 h (100 = growth as untreated, 0 = no growth, -100 = all killed)
What all share (conditions): 10 µM unless noted

`COc1ccc(C(=O)c2cc(C)c(OC)c(C)c2)c(OC)c1O`: the growth is 31.7% in the experiment on NCI-H23 lung; 7.47% (active) in the experiment on NCI-H226 lung; 45.8% in the experiment on NCI-H322M lung; 12.9% in the experiment on HOP-62 NSCLC; 2.04% (active) in the experiment on NCI-H460 lung; -0.0707% (active) in the experiment with HOP-92 NSCLC. For the same compound, the growth was -9.43% (active) with NCI-H522 lung; 14.5% in the experiment on A549/ATCC NSCLC; 15.2% with 786-0 renal; 66.8% in the experiment with COLO 205 colon; -5.78% (active) in the experiment on DU-145 prostate; 8.52% (active) in the experiment on K-562 leukemia. Also, the growth in the experiment with MALME-3M melanoma was 54.8%; in the experiment on MDA-MB-231 breast, 16.8%; in the experiment on RXF 393 renal, 35.4%; in the experiment on SF-268 CNS it was 31.5%; with SF-295 CNS, 25.2%; in the experiment on SF-539 CNS, -10.8% (active). For the same compound, the growth with UACC-257 melanoma was 50.6%; in the experiment with M14 melanoma it was -1.65% (active).
Take `Cc1nn(-c2ccccc2)c(N2CCOCC2)c1/C=N/N=c1\sc2ccccc2n1C`: the growth with NCI-H23 lung is 79%; with NCI-H226 lung it was 73.8%; in the experiment on NCI-H322M lung, 92.6%; in the experiment on HOP-62 NSCLC it was 99.4%; with NCI-H460 lung, 39.6%; with HOP-92 NSCLC it was 53%. Besides, the growth in the experiment with NCI-H522 lung was 81.5%; with A549/ATCC NSCLC, 87.7%; in the experiment on 786-0 renal, 96.7%; with COLO 205 colon it was 82.7%; in the experiment on DU-145 prostate it was 100%; in the experiment with K-562 leukemia it was 41.7%. Moreover, the growth was 99.4% with MALME-3M melanoma; 52.3% with MDA-MB-231 breast; 88.6% in the experiment on RXF 393 renal; 85% in the experiment on SF-268 CNS; 89.3% in the experiment with SF-295 CNS; 84.7% in the experiment with SF-539 CNS. In addition, the results for the growth in the experiment with UACC-257 melanoma and in the experiment on M14 melanoma were 87.8% and 87.5%, respectively.
For the compound `O=C1/C(=C\c2cn(Cc3ccccc3)c3ccc(Br)cc23)c2ccccc2N1c1c(Cl)cccc1Cl`, the growth is 96.9% with NCI-H23 lung; 91.6% in the experiment on NCI-H226 lung; 96.8% in the experiment with NCI-H322M lung; 98.5% with HOP-62 NSCLC; 107% in the experiment on NCI-H460 lung; 57.1% in the experiment with HOP-92 NSCLC. In addition, the growth with NCI-H522 lung is 80.7%; in the experiment on A549/ATCC NSCLC, 90.5%; with 786-0 renal it was 99.2%; in the experiment with COLO 205 colon, 108%; with DU-145 prostate it was 127%; in the experiment on K-562 leukemia, 109%. The growth in the experiment with MALME-3M melanoma is 109%; with MDA-MB-231 breast, 98%; in the experiment with RXF 393 renal, 101%; in the experiment on SF-268 CNS, 113%; with SF-295 CNS, 98.5%; in the experiment on SF-539 CNS, 103%. Also, the growth in the experiment on UACC-257 melanoma was 102%; in the experiment on M14 melanoma, 105%.
On to `CCCCCCOc1ccc(C(=N)N(CCCC)CCCC)c2ccccc12`, for which the growth was -94.6% (active) in the experiment with NCI-H23 lung; -70.5% (active) with NCI-H226 lung; -93.6% (active) with NCI-H322M lung; -89% (active) in the experiment on HOP-62 NSCLC; -57.7% (active) with NCI-H460 lung; -81.7% (active) in the experiment on HOP-92 NSCLC. Further, the growth in the experiment with NCI-H522 lung is -84.6% (active); in the experiment on A549/ATCC NSCLC, -83.1% (active); in the experiment with 786-0 renal, -94% (active); in the experiment on COLO 205 colon, -79.9% (active); in the experiment with DU-145 prostate it was -92.4% (active); in the experiment with K-562 leukemia, -42.3% (active). The growth was -82.7% (active) in the experiment on MALME-3M melanoma; -89.7% (active) in the experiment on MDA-MB-231 breast; -94.5% (active) in the experiment with RXF 393 renal; -84.4% (active) in the experiment with SF-268 CNS; -89.1% (active) with SF-295 CNS; -92.8% (active) in the experiment on SF-539 CNS. For the same compound, the growth in the experiment on UACC-257 melanoma is -85.5% (active); in the experiment with M14 melanoma, -96.1% (active).
Consider `N#Cc1cc(-c2nc3ccccc3s2)c(=O)n(NS(=O)(=O)c2ccc(Cl)cc2)c1N`, for which the growth was 94.9% in the experiment on NCI-H23 lung; 80.8% with NCI-H226 lung; 102% with NCI-H322M lung; 89.6% in the experiment with HOP-62 NSCLC; 105% with NCI-H460 lung; 98.6% in the experiment on HOP-92 NSCLC. Moreover, the growth in the experiment on NCI-H522 lung is 96.3%; in the experiment on A549/ATCC NSCLC it was 117%; in the experiment with 786-0 renal, 105%; in the experiment with COLO 205 colon it was 122%; with DU-145 prostate, 110%; with K-562 leukemia, 96.7%. Further, the growth in the experiment on MALME-3M melanoma is 105%; in the experiment with MDA-MB-231 breast, 87.2%; in the experiment on RXF 393 renal it was 109%; in the experiment with SF-268 CNS it was 97.8%; in the experiment with SF-295 CNS, 110%; with SF-539 CNS it was 93.9%. Also, the growth in the experiment with UACC-257 melanoma is 111%; in the experiment on M14 melanoma, 97.5%.
As for `C=C1C(=O)O[C@H]2[C@H]1CC/C(COC(=O)NCCc1c[nH]c3ccc(Cl)cc13)=C\CC[C@@]1(C)O[C@@H]21`, the growth in the experiment with NCI-H23 lung was 13.8%; with NCI-H226 lung, 30.7%; with NCI-H322M lung, 81.6%; in the experiment on HOP-62 NSCLC, 64.6%; in the experiment with NCI-H460 lung, 17.5%; in the experiment with HOP-92 NSCLC, -71% (active). The growth in the experiment with NCI-H522 lung was -80.1% (active); in the experiment with A549/ATCC NSCLC, 56.5%; with 786-0 renal it was -78.7% (active); in the experiment with COLO 205 colon, -70.9% (active); in the experiment with DU-145 prostate, -87.8% (active); in the experiment on K-562 leukemia, -13.2% (active). The growth in the experiment on MALME-3M melanoma was -84.4% (active); with MDA-MB-231 breast, -70.5% (active); with RXF 393 renal it was -93.6% (active); with SF-268 CNS it was -71% (active); in the experiment with SF-295 CNS, 75.4%; in the experiment with SF-539 CNS, -63.8% (active). Besides, the growth was -11.6% (active) in the experiment on UACC-257 melanoma and -54.8% (active) with M14 melanoma.
Consider `COc1ccccc1C(C[N+](=O)[O-])c1c(-c2ccccc2)[nH]c2cc(C)ccc12` (stereo not given), for which the growth in the experiment on NCI-H23 lung was 68.4%; in the experiment on NCI-H226 lung it was 53.1%; in the experiment on NCI-H322M lung, 90.4%; with HOP-62 NSCLC, 71.9%; in the experiment on NCI-H460 lung it was 85.2%; with HOP-92 NSCLC it was 64.4%. Also, the growth is 27.8% with NCI-H522 lung; 61.8% in the experiment with A549/ATCC NSCLC; 86.8% in the experiment with 786-0 renal; 78.4% in the experiment with COLO 205 colon; 101% in the experiment on DU-145 prostate; 8.66% (active) with K-562 leukemia. Besides, the growth in the experiment on MALME-3M melanoma is 61.2%; in the experiment with MDA-MB-231 breast it was 55.4%; in the experiment with RXF 393 renal, 74.7%; with SF-268 CNS it was 78.6%; with SF-295 CNS it was 54.1%; in the experiment with SF-539 CNS, 84.2%. For the same compound, the growth was 83% with UACC-257 melanoma and 45.6% in the experiment on M14 melanoma.
